# Test results: PubChem BioAssay (Tox21)
# Results filed as inconclusive are left out. A number with no mark means an inactive call. Calls of active or inactive are those of the source. Calls come from the whole dose curve; as a rule, active = well fitted cell-killing curve with a large enough effect in the repeat runs; inconclusive = weak or mixed curves, or effect the other way; inactive = flat fitted curve, though single readings scatter.
# Experiment: cAMP Responsive Elements (CRE) small molecule agonists, cell-based qHTS assay: qHTS cell viability counter screen (AID 2060914); note: nearly all actives have a fitted effect of over 50% in size
# Details: CRE-bla HEK293T viability, CellTiter-Glo luminescence, 5 h; series mostly up to 92.4 µM; activity change, negative = cytotoxicity: at the top concentration
# Method in brief: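 Cytotoxicity counter screen multiplexed with the CRE-bla reporter assay in HEK 293T cells: 3 h compound exposure at 37 °C, followed by CellTiter-Glo luminescence measured in the same wells.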
# % is set by controls: 0 for no effect and ±100 for the full control effect.
SMILES,"activity change, negative = cytotoxicity",Potency
Cc1cccc(CN2CCN(C(c3ccccc3)c3ccc(Cl)cc3)CC2)c1 (centres undefined),-18.6% [at 42.5 µM],–
CCCCCCC(O)CCCCCCCCCCC(=O)O (centres undefined),–,inactive
C/C=C(\C)C(=O)OC/C=C(\C)CCC=C(C)C,-2.11%,–
CC(C)=CCC/C(C)=C/CO,–,inactive
CC1(C)C(=O)N(Br)C(=O)N1Cl,0.19%,–
CCCC(=O)OCOC(=O)C1=C(C)NC(C)=C(C(=O)OC)C1c1cccc(Cl)c1Cl (centres undefined),2.39% [at 42.5 µM],–
CC(C)Cn1cnc2c(N)nc3ccccc3c21,-0.0081% [at 18.9 µM],–
CCCCCCCC(=O)Oc1c(Br)cc(C#N)cc1Br,-16%,–
c1csc(SSc2cccs2)c1,8.7%,–
CSc1ccc(C=O)cc1,13.3%,–
CC1(C)OC[C@@H](COC(=O)CCc2ccc(OC[C@@H](O)CNCCNC(=O)N3CCOCC3)cc2)O1,-0.952% [at 42.5 µM],–
COCC(=O)O[C@]1(CCN(C)CCCc2nc3ccccc3[nH]2)CCc2cc(F)ccc2[C@@H]1C(C)C,-2.48% [at 42.5 µM],–
Cc1nc(C)c(C)nc1C,15.9%,–
O=C1CCCCCN1SSN1CCCCCC1=O,-9.02%,–
N#CSCC(=O)O,4.19% [at 42.5 µM],–
CCOc1cc(OCC)c(C(=O)CCC(=O)O)cc1OCC,16.6% [at 42.5 µM],–
CCCCCCCCCCCCN,–,inactive
CC1=C(C)S(=O)(=O)CCS1(=O)=O,–,inactive
CC(=O)OCC(COC(C)=O)OC(C)=O,–,inactive
